Assay outcomes deposited in PubChem BioAssay by National Center for Advancing Translational Sciences (NCATS).
Tau ThT inhib = tau fibrillization inhibition (ThT binding); Potency, µM (top dose mostly 57.4 µM), for the others: at the highest dose activity, negative = inhibition, hits mostly inhibitors; P10636; recombinant tau K18 P301L, heparin-induced fibrillization, ThT fluorescence; hit rate 2.1% among 270,000; note: nearly all actives have a fitted effect of over 55% in size
Target sequence (P10636 561-689 P618L limits assumed): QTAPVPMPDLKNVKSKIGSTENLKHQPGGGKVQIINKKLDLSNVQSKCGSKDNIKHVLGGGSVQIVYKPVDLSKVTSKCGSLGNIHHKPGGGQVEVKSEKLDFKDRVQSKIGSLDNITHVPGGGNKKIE
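Using a mix of unlabeled (15 uM) and Alexa 594-labeled (0.24 uM) tau K18 P301L, heparin-triggered fibrillization over 6 hr at 37 C was scored by ThT fluorescence.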
HPGD inh = HPGD (human) dehydrogenase inhibition | P15428 | purified HPGD, NADH fluorescence kinetic, PGE2 substrate | Potency, µM, for inactives: at the top dose activity change, negative = inhibition, usual class: inhibitors | hit rate 4.3% among 150,000 | AID 894; active = well fitted inhibition curve with a large enough effect, not every such curve was filed as active; inconclusive = small, poorly fitted or top-dose-only effect, or another doubt; inactive = no such curve, though single readings can be large or run the other way
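NADH formation kinetics: reaction with 30 uM PGE2 and 1 mM NAD+ (final), 20 nM enzyme, Tris-HCl pH 8 with Tween 20, after 15 min compound preincubation at room temperature. Fluorescence change, last versus first of five reads.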
ALDH1A1 inh = inhibitors of human aldehyde dehydrogenase 1A1; Potency, µM (top dose mostly 75.3 µM), inactives show top-dose activity, negative = inhibition, most hits filed as inhibitors; P00352; hit rate 7.3% among 220,000; Purified ALDH1A1, NADH fluorescence, propionaldehyde substrate; active = well fitted inhibition curve with a large enough effect, not every such curve was filed as active; inconclusive = small, poorly fitted or top-dose-only effect, or another doubt; inactive = no such curve, though single readings can be large or run the other way;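 note: plate controls were no enzyme wells and a reference inhibitor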
Target sequence (P00352 whole entry, looked up): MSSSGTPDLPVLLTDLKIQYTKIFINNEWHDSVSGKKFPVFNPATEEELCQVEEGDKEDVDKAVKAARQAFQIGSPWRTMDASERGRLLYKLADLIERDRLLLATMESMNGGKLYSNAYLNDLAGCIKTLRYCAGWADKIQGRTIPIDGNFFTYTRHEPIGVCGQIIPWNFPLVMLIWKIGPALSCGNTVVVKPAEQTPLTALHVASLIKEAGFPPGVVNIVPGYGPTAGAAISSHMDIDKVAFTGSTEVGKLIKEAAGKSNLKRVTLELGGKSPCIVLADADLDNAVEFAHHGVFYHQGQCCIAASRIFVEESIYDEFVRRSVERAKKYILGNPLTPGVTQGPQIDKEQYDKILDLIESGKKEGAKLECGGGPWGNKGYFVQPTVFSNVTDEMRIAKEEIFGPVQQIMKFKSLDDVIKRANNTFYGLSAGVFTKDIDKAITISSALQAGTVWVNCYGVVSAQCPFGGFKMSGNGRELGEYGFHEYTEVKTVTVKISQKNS
Tau fluor counter = counter-screen for tau fibril formation inhibitors | AID 1463 | tau K18 P301L Alexa594 fluorescence, heparin fibrillization | hit rate 0.93% among 280,000 | Potency, µM (doses to about 57.7 µM), for the others: at the top dose activity change, negative = decrease; note: nearly all actives have a fitted effect of over 55% in size
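Human tau K18 P301L (15 uM unlabeled, 0.24 uM Alexa 594-labeled) in 100 mM sodium acetate pH 7 with 20 uM heparin, 6 hr at 37 C. ThT 30 uM added, 1 hr ambient; Alexa 594 FP and total fluorescence read at 555/632 nm.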
Tau fibril FP = blocks human tau fibril formation measured by polarization | P10636 | K18 P301L tau heparin fibrillization, Alexa594 FP, 6 h | Potency, µM (doses to about 57.7 µM), inactives show at the highest dose activity, negative = inhibition, most hits filed as inhibitors | hit rate 0.39% among 280,000 | AID 1468; note: nearly all actives have a fitted effect of over 55% in size
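FP of Alexa 594-tau after heparin (20 uM) induction. Substrate: human K18 P301L, 15 uM unlabeled, 0.24 uM labeled. Buffer 100 mM sodium acetate pH 7. 6 hr, 37 C.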
NPSR antag = neuropeptide S receptor (human) antagonism, cAMP; Q6W5P4; CHO-NPSR cells, cAMP TR-FRET, antagonist mode; Potency, µM (top dose mostly 38.3 µM), for the others: at the highest dose activity change, negative = inhibition, most hits filed as inhibitors; hit rate 1% among 220,000; note: nearly all actives have a fitted effect of over 50% in size
* = called active by the depositor; u = inconclusive; x = not tested or not shown; ! = a repeat was not active; [ ] = dose if it differs, or a comment. Sampled rows, rich in hits. Any-hit rate of the full collection: about 9.5%. Unless noted, calls come from the whole dose curve; as a rule, active = well fitted curve in the direction sought with a large enough effect; inconclusive = small, poorly fitted or top-dose-only effect, or another doubt; inactive = no such curve, though single readings can be large; an effect the other way counts as inactive or inconclusive. Unless noted, % is set by controls: 0 for no effect and ±100 for the full control effect; potency is the fitted concentration of half-maximal effect.

SMILES | Tau ThT inhib | HPGD inh | ALDH1A1 inh | Tau fluor counter | Tau fibril FP | NPSR antag
N#CC(C#N)=NNc1ccc([N+](=O)[O-])cc1 | x | x | x | u | 0.4% | 3.98µM*
CC(C)CCCC1(C)C=Cc2c(O)c3c(c(CCC(C)C)c2O1)OC12C(CC4CC1C(C)(C)OC2(CCC(C)C(=O)O)C4O)C3=O (centres undefined) | u | -9.0% | u | -3.6% | -7.3% | x
S=c1[nH]c2cc(Br)cnc2[nH]1 | 31.6µM* | x | 3.16µM* | -15.3% | u | -4.3%
COc1ccc(N2C(=O)NC(=O)/C(=C/c3ccc([N+](=O)[O-])s3)C2=O)cc1 | x | x | x | u | 31.6µM* | -31.8%
COc1cc2c(cc1OC)-c1c(O)c(OC)cc3c1[C@H](C2)N(C)CC3 | 5.01µM* | u | u | u | 11.2µM* | x
CCOc1ccc(N2C(=O)NC(=O)/C(=C\c3cc(OC)c(OC)cc3[N+](=O)[O-])C2=O)cc1 | 14.1µM* | 28.2µM* | 11.2µM* | -23.5% | u | -20.1%
CN1C[C@@H](C(=O)N[C@@]2(C)O[C@]3(O)C4CCCN4C(=O)[C@@H](Cc4ccccc4)N3C2=O)C=C2c3cccc4[nH]cc(c34)C[C@@H]21 (some centres undefined) | u | -30.0% | u | u | u | x
CC(Cl)CCl (centres undefined) | x | -0.6% | 3.5% | x | x | x
CCCCC/C=C\C/C=C\C/C=C\C/C=C\CCCC(=O)NCCCl | u | u | u | 6.3% | -16.7% | x
O=C1NC(=S)NC(=O)C1=Cc1ccc2c(c1)CCN2CCCCl | x | x | x | u | -11.3% | -26.1%
C=C1C(=O)O[C@@H]2C[C@@H](C)[C@@H]3C=CC(=O)[C@@]3(C)[C@@H](O)[C@H]12 | 3.55µM* | x | u | 8.91µM*![quencher] | 3.98µM* | -45.6%
CC(=O)OCC(=O)C1CCC2C3CC=C4CC(O)CC[C@@]4(C)C3CC[C@]12C (some centres undefined) | -0.8% | -11.7% | u | -9.0% | -9.4% | x
CCOc1cc(C=O)ccc1O | x | -15.5% | 25.1µM* | x | x | x
O=[N+]([O-])c1ccc(-c2ccc(C=Nc3cccc4ccccc34)o2)cc1 | 15.8µM* | u | u | -26.9% | -3.6% | -7.8%[46.1 µM]
O=Cc1c(C(=O)O)n(Cc2ccccc2Cl)c2ccccc12 | -9.2% | x | u | -5.4% | -1.7% | -19.6%
COc1ccc(N2C(=O)/C(=C/C=C/c3ccccc3[N+](=O)[O-])C(=O)NC2=S)cc1 | 28.2µM* | x | 8.91µM* | u | u | 10µM*
CCOc1ccc(N2C(=O)NC(=O)/C(=C\c3ccc(N4CCOCC4)cc3C)C2=O)cc1 | u | x | u | -18.5% | -14.3% | -19.3%
C=CCN1C(=O)NC(=O)/C(=C\c2ccc(-c3ccccc3[N+](=O)[O-])o2)C1=O | u | x | 22.4µM* | -7.6% | 1.3% | -44.0%
CCCCC[CH2][Hg][S]C1=C2N=CNC2NC(N)=N1 (centres undefined) | x | 0.708µM* | 0.316µM* | x | x | x
Cc1cccc(CN2CCN(CC(=O)N3CCC4(CC3)OCCO4)C2=O)c1 | -8.1% | -6.5% | 7.6% | -8.9% | 1.8% | -4.6%[46.1 µM]
COc1cc2c(cc1O)C[C@H]1NCCc3cc4c(c-2c31)OCO4 | 14.1µM* | u | u | u | -3.7% | -3.2%
CN1CCc2cc3c(cc2[C@@H]1[C@@H]1OC(=O)c2c1ccc1c2OCO1)OCO3 | x | -0.6% | 6.5%[20.9 µM] | x | x | x
NC(=O)CI | -5.8% | u | 28.2µM* | -6.4% | -5.0% | -10.3%[46.1 µM]
O=c1[nH]c(=S)[nH]c(O)c1N=Nc1ccc(S(=O)(=O)N2CCc3ccccc32)cc1 | 5.01µM* | x | 6.31µM* | u | 9.0% | -20.9%
C[N+](C)(C)CC#CCOC(=O)Nc1cccc(Cl)c1 | -4.0% | -12.1% | 7.94µM* | -2.5% | -5.0% | 2.4%[46.1 µM]
SMILES | Tau ThT inhib | HPGD inh | ALDH1A1 inh | Tau fluor counter | Tau fibril FP | NPSR antag
CC(C)C[C@H]1C(=O)N2CCCC2[C@]2(O)O[C@](NC(=O)[C@@H]3C=C4c5cccc6[nH]cc(c56)CC4N(C)C3)(C(C)C)C(=O)N12 (some centres undefined) | 12.6µM* | u | u | u | u | u
S=c1[nH]nc(-c2ccco2)n1-c1cccc2ccccc12 | -0.2% | u | u | 0.5% | -1.4% | 5.6%[46.1 µM]
CCOc1ccc(N(C(C)C(=O)Nc2cc(Cl)ccc2OC)S(C)(=O)=O)cc1 (centres undefined) | u | x | x | u | -11.8% | x
CCCC1(CCC)C(=O)NC(=NCc2ccccc2)NC1=O | -5.8% | -4.5% | u | 3.5% | 2.6% | u
CCOC(=O)c1c(/N=C/c2c(O)n(-c3cccc(C)c3)c(=O)[nH]c2=O)sc2c1CCCC2 | 8.8% | -22.3% | u | -0.4% | 3.9% | -26.4%
CC1=C(/C=C/c2ccccc2)CCN(C)C1 | -1.3% | -10.1% | 11.2µM* | -3.4% | -3.4% | -4.4%[46.1 µM]
Cc1nc2cc([N+](=O)[O-])ccc2c(=O)n1-c1ccccc1[N+](=O)[O-] | -5.4% | x | 31.6µM* | -10.0% | 6.1% | -0.8%
CC(C)[C@@]1(NC(=O)[C@@H]2C=C3c4cccc5[nH]cc(c45)C[C@H]3N(C)C2)O[C@@]2(O)[C@@H]3CCCN3C(=O)[C@H](Cc3ccccc3)N2C1=O | 12.6µM* | u | u | u | u | -50.6%
O=C1NC(=O)[C@]2(Cc3ccccc3N3CCN(c4ccccc4)CC32)C(=O)N1c1ccccc1 (some centres undefined) | u | -9.4% | 25.1µM* | -18.3% | -8.5% | -13.3%[46.1 µM]
COc1cccc(N2C(=O)NC(=O)/C(=C/c3ccc([N+](=O)[O-])s3)C2=O)c1 | x | x | x | -50.8% | -94.9% | -15.9%
Cc1cc(Br)ccc1N1C(=O)CC(=O)NC1=O | 12.6µM* | -4.0% | -1.3% | -8.1% | u | -12.8%[46.1 µM]
CCc1ccc(NC(=O)c2ccc(F)c(S(=O)(=O)N3CCc4ccccc4C3)c2)cc1 | -1.7% | x | x | -26.0% | u | x
COc1ccc(CN2C(=O)NC(=O)/C(=C\c3cc(OC)c(OC)c(OC)c3)C2=O)cc1 | u | x | 16.7% | -6.9% | -3.3% | 19.5%
O=C1NC(=O)C2(Cc3ccccc3N3CCCC32)C(=O)N1c1ccc(Cl)cc1 (centres undefined) | u | u | u | -6.0% | u | -1.8%[46.1 µM]
Clc1nc(Cl)nc(Nc2ccccc2Cl)n1 | x | -3.0% | -0.9% | x | x | x
COc1ccc(N(CC(=O)Nc2cccc(SC)c2)S(C)(=O)=O)cc1Cl | -0.2% | u | 14.1µM* | u | -14.3% | u
C[C@@](Br)(C(=O)O)[C@H](Br)C(=O)O | x | -3.1% | -2.4%[13.5 µM] | x | x | x
OC[P+](CO)(CO)CO | x | -13.9% | 17.9% | x | x | x
O=c1c2ccccc2nc(/C=C/c2ccccc2O)n1-c1ccc(Br)cc1 | 14.8% | x | x | -23.7% | -6.4% | x
Cc1cc(Cc2cc(C)c(N)cc2N)c(N)cc1N | x | -18.6% | u | x | x | x
CCN1C(=O)c2ccccc2Sc2ccc(NC(=O)Nc3ccc(Br)c(C)c3)cc21 | 13.9% | x | x | u | 15.8µM* | x
Cc1c(N=Nc2c(O)[nH]c(=S)[nH]c2=O)c(=O)n(-c2ccccc2)n1C | u | 28.2µM* | 22.4µM* | -7.3% | u | -2.0%
[O-][Br+2]([O-])O | x | -7.7% | u | x | x | x
